# Source: PubChem BioAssay (NCATS)
# Where “and” joins values, the source holds several entries; their conditions need not be identical. Equal values may be shown once. A number with no mark means an inactive call. Results filed as inconclusive are left out. Calls of active or inactive are those of the source. Unless noted, calls come from the whole dose curve; as a rule, active = well fitted curve in the direction sought with a large enough effect; inconclusive = small, poorly fitted or top-dose-only effect, or another doubt; inactive = no such curve, though single readings can be large; an effect the other way counts as inactive or inconclusive.
# Columns and labels:
# [1] = qHTS assay for environmental chemicals that activate the Aryl hydrocarbon Receptor (AhR) signaling pathway (AID 651777); conditions: 1A2-DRE human hepatoma cells, luciferase, 24 h; activation: stronger effect = higher value; note: nearly all actives have a fitted effect of over 15% in size; note: potency is the fitted concentration of half-maximal effect; for activation: % of control where 0% means no effect
# Procedure, shortened: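 Human hepatoma 1A2-DRE cells, stably carrying a dioxin response element and CYP1A2 promoter driving luciferase, were exposed to compounds for 24 hr at 37 C and 5% CO2. Luciferase signal was then read after 30 min One-Glo at room temperature.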
# [2] = biological target: Peroxisome proliferator-activated receptor alpha (Homo sapiens) (UniProt Q07869); assay: qHTS assay for small molecule agonists of the peroxisome proliferator-activated receptor alpha (PPARalpha) signaling pathway (AID 651778); conditions: PathHunter PPARalpha complementation, chemiluminescence, 6 h; max response: stronger effect = higher value; note: % of control where 0% means no effect
# Sequence of Peroxisome proliferator-activated receptor alpha (Homo sapiens) (Q07869 whole entry, looked up): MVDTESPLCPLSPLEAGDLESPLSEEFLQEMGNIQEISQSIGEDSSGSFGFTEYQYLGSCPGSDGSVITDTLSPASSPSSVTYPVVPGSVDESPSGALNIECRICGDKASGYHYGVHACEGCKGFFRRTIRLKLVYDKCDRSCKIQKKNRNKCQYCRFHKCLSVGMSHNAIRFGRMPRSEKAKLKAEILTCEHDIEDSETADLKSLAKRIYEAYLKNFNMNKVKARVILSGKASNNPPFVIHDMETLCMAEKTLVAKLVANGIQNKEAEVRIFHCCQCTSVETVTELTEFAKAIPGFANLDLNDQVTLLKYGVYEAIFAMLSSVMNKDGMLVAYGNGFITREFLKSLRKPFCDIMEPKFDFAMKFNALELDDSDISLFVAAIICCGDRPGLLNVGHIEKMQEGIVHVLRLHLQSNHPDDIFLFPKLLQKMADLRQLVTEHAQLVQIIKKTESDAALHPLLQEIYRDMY
# Procedure, shortened: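 Chemiluminescence from complemented enzyme reported PPARalpha activation in cells after 6 hr of compound treatment at 37 C. The detection reagent was incubated for 60 min at room temperature, and compounds were scored as agonists.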
# [3] = qHTS assay for small molecule agonists of the antioxidant response element (ARE) signaling pathway measured by Nrf2-dependant transcriptional activity (AID 720636; active = well fitted curve in the direction sought with a large enough effect in the repeat runs; an effect the other way counts as inactive or inconclusive; note: % of control where 0% means no effect)
# Procedure, shortened: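 ARE-luc HepG2 cells carrying an Nrf2-responsive luciferase reporter were plated in medium with 1% dialyzed FBS, left 6 hr at 37 C to attach, then exposed to compound for 16 hr. Luciferase luminescence was read after ONE-Glo addition.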
# [4] = biological target: Nuclear receptor ROR-gamma (Homo sapiens) (UniProt P51449); assay: qHTS assay for small molecule antagonists of the retinoid-related orphan receptor gamma (ROR-gamma) signaling pathway (AID 651802);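 note: CHO cells with doxycycline-induced ROR-gamma expression; luciferase reporter luminescence driven by ROR response element; series mostly up to about 92 µM; % is set by controls: 0 for no effect and ±100 for the full control effect; nearly all actives have a fitted effect of over 60% in size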
# Sequence of Nuclear receptor ROR-gamma (Homo sapiens) (P51449 whole entry, looked up): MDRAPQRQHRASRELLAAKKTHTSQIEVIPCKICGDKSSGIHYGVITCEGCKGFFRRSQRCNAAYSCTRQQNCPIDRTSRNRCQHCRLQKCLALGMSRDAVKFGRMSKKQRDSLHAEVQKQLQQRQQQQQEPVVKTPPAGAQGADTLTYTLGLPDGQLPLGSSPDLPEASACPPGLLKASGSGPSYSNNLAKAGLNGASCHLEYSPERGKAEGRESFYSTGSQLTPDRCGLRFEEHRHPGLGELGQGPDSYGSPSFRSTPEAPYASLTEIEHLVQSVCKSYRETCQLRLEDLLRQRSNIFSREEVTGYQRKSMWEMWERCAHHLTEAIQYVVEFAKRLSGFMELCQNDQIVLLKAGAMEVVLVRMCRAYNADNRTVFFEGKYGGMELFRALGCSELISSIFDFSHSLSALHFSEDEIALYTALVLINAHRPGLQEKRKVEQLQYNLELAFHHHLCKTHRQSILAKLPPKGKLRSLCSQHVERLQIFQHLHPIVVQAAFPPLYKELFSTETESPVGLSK
# Procedure, shortened: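 Doxycycline-induced reporter activity in engineered CHO cells (TET-inducible ROR, RORE-LUC) was measured by luminescence after 16hr compound exposure at 37C.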
Compound,activation [1],max response [2],Potency [3],Potency [4],Potency [1]
ClC1=C(Cl)[C@]2(Cl)[C@@H]3[C@@H]4C[C@@H]([C@H]5O[C@@H]45)[C@@H]3[C@@]1(Cl)C2(Cl)Cl,-1.01%,12.3%,inactive,–,–
COC(C)(C)CCCC(C)C/C=C/C(C)=C/C(=O)OC(C)C (stereo not drawn),4.38% and 10.5%,3.83% and 3.99%,–,inactive,–
CCCCCCCCCCCCCCCC[N+](C)(C)C,0.975% and 0.339%,1.77% and -0.579%,inactive,–,–
COCCOCCO,-0.559% and 0.0587%,-0.0911% and 0.363%,inactive,–,–
O=C(O)COc1nc(Cl)c(Cl)cc1Cl,0.732%,-3.53%,inactive,–,–
Cc1cc(O)ccc1Cl,-0.735%,-2.23%,inactive,–,–
O=S(=O)(c1ccc(Cl)cc1)c1ccc(Cl)cc1,-0.947% and -1.11% and 1.55%,2.6% and -3.68% and -3.44%,inactive,inactive,–
CCCN(CCC)c1c([N+](=O)[O-])cc(S(N)(=O)=O)cc1[N+](=O)[O-],-1.72%,9.4%,inactive,–,–
Nc1ccc(Cl)cc1N,–,-5.6% and -0.828%,–,inactive,50.1 µM (active) and 39.8 µM (active)
